Assay outcomes (PubChem BioAssay)
HMGR II inh: E. faecalis class II HMG-CoA reductase inhibition; purified E. faecalis HMGR, NADPH absorbance 340 nm kinetic; inhibition, % at 10 µM; hit rate 0.41% among 190,000;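 active = inhibition above a set limit, the median over all tested compounds plus 3 SD, cut at about 9.5% in these data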;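 also: enzyme runs in reverse so mevalonate oxidation gives rising NADPH absorbance; 0% = complete reaction with DMSO and 100% = background rate lacking mevalonate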
INS promoter inh: TRM-6 insulin promoter activity inhibition | TRM-6 cells (human fetal islet line), insulin promoter-eGFP reporter, imaging; reporter expression induced with tamoxifen | inhibition, % at 2 µM | hit rate 0.9% among 130,000 | AID 1273;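 active = inhibition above the mean plus 3 SD, with well images judged a real hit on visual review, cut at about 60% in these data, passing the limit was not always enough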
Ins promoter up: MIN6 insulin promoter up-regulation; MIN6 insulin promoter-GFP reporter, high-content imaging; stronger effect = higher value; z-score at 5 µM; hit rate 0.3% among 190,000;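 active = z-score above 3 at 5 µM with at least 500 cells counted in the well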
Autophagy mod: modulators of autophagy; MEF GFP-LC3 puncta imaging; test concentration mostly 10 µM; calls only at 10 µM (by protocol); hit rate 0.98% among 190,000; AID 463193;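 active = percentage of spot-positive cells more than 3 SD above its plate mean, without a fluorescence outlier flag or 80% toxicity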;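 also: spot-positive cell cutoff set from DMSO-treated cells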
* hit, by the source's call. Sampled rows, rich in hits. Any-hit rate of the full collection: about 1.9%.

`Cc1ccc(N=Nc2c(N)nn3c(C)cc(C)nc23)cc1` gave HMGR II inh -1, INS promoter inh 82* and Autophagy mod inactive.
For CN1CCN(Cc2nc(N)nc(Nc3ccc4c(c3)OCCO4)n2)CC1 the results were HMGR II inh -5, Ins promoter up 4.7* and Autophagy mod inactive.
Cc1cccc(C)c1OCC(O)CN1CCC(CN2C(=O)c3cccc4cccc(c34)C2=O)CC1 (configuration not stated) was read as HMGR II inh 0, INS promoter inh 40, Ins promoter up -1 and Autophagy mod active.
`Cc1cccc(C(=O)n2cnnc2N)c1` gave HMGR II inh -2, INS promoter inh 6, Ins promoter up -0.23 and Autophagy mod inactive.
Screening CC12CCC(C(=O)N(CSC(=S)N/N=C\c3ccccc3)C1=O)C2(C)C (configuration not stated) returned HMGR II inh -3, INS promoter inh 76* and Autophagy mod inactive.
For Cc1cc(Nc2ccccc2)nc(NCc2ccccc2)n1 the results were HMGR II inh -8, Ins promoter up -5 and Autophagy mod inactive.
CNC(=O)CN(c1cccc(Br)c1)S(C)(=O)=O was read as HMGR II inh -2, INS promoter inh 53 and Autophagy mod inactive.
Screening COc1ccc(-c2csc(/C(C#N)=C/Nc3ccc4c(c3)OCCO4)n2)cc1 returned HMGR II inh -4, INS promoter inh -3, Ins promoter up -0.53 and Autophagy mod inactive.
CCOC(=O)c1ccccc1NS(=O)(=O)c1ccc(OCC)cc1 was read as HMGR II inh -4, INS promoter inh -74, Ins promoter up -0.19 and Autophagy mod active.
`Cc1cc(N2CCC(C)CC2)nc(NCc2ccccc2)n1` gave HMGR II inh 2, INS promoter inh -107, Ins promoter up -2.8 and Autophagy mod inactive.
For Cc1ccc2nsnc2c1N the results were HMGR II inh 18*, Ins promoter up 1.2 and Autophagy mod inactive.
For CCN1/C(=C\C=C(C(C)=O)C(C)=O)Sc2ccccc21 the results were HMGR II inh -1, INS promoter inh inactive, Ins promoter up 7.7* and Autophagy mod inactive.
Screening Cc1cc(C)c(OCC(=O)Nc2cccc(NC(=O)c3ccco3)c2)c(Br)c1 returned HMGR II inh -1, INS promoter inh -13, Ins promoter up -0.8 and Autophagy mod inactive.
For CCCCC(CCCC)=N/N=C/c1c(O)n(CC)c2cc(C3=NNC(=O)CC3)ccc12 the results were HMGR II inh 1, INS promoter inh 37 and Autophagy mod active.
O=c1c2c3c(sc2nc2n1CCC2)CCCCC3 was read as HMGR II inh -5, Ins promoter up -0.3 and Autophagy mod active.
Cc1ccccc1OCc1n(CC(=O)OC2CC(C)CCC2C(C)C)c2ccccc2[n+]1C (configuration not stated) was read as HMGR II inh -4, INS promoter inh -29, Ins promoter up -5.1 and Autophagy mod active.
`Cc1ccc(CNC(=O)CCc2nnc(Cc3ccc(-c4ccccc4)cc3)o2)o1` gave HMGR II inh -4 and Autophagy mod inactive.
Screening CC1CN=C(N(C(=O)Nc2ccccc2)C(C)c2ccccc2)S1 (configuration not stated) returned Ins promoter up 1.
For O=C1CN(C(=O)CNCc2cccc(Cl)c2)c2ccccc2N1 the results were Ins promoter up -0.05.
Screening COc1ccc(N2CCN(C(CNC(C)=O)c3ccco3)CC2)cc1 (configuration not stated) returned HMGR II inh -10, INS promoter inh -33, Ins promoter up 0.53 and Autophagy mod inactive.
Screening N#C/C(=C\c1ccc(-c2cccc([N+](=O)[O-])c2)o1)C(=O)Nc1nc(-c2cccs2)cs1 returned Ins promoter up -0.27.
Screening Cc1ccc(NC(=O)c2cccs2)cc1 returned HMGR II inh -1, INS promoter inh 47 and Autophagy mod inactive.
`COc1ccc(CNC(=O)C2(c3ccc(Cl)cc3)CC2)cc1` gave HMGR II inh 0, INS promoter inh 75*, Ins promoter up 0.42 and Autophagy mod inactive.
Screening O=[N+]([O-])c1cc2c(cc1/C=N/Nc1nc(Nc3ccccc3)nc(N3CCCCC3)n1)OCO2 returned HMGR II inh -5, INS promoter inh -18 and Autophagy mod active.
For CCCN(CCC)C(=O)c1cc([N+](=O)[O-])cc2c1-c1ccc([N+](=O)[O-])cc1C2=C(C#N)C#N the results were Ins promoter up 0.81.
`O=C(CSc1nc2ccccc2c(=O)n1CCCN1CCOCC1)Nc1ccc2c(c1)OCO2` gave HMGR II inh -1 and Autophagy mod inactive.
`Cn1nc(-c2ccccc2)c2nc3ccccc3nc21` gave HMGR II inh -3, INS promoter inh -150, Ins promoter up 1.8 and Autophagy mod active.
`c1ccc(-c2ccc(-c3nccc4ccccc34)[nH]2)cc1` gave Ins promoter up 4.4*.
For Cc1[nH]n2c(=O)c3c(nc2c1-c1ccccc1)CCC3 the results were HMGR II inh 0, INS promoter inh 83*, Ins promoter up 0.44 and Autophagy mod inactive.
`C1CCc2c(nc3nnnn3c2NCC2CC2)C1` gave Ins promoter up -0.37.
CCOC(=O)N1CCN(S(=O)(=O)c2ccc(C(=O)NNc3nc4c(C)cccc4s3)cc2)CC1 was read as HMGR II inh 4, INS promoter inh -67, Ins promoter up -2.3 and Autophagy mod inactive.
Screening COc1ccc(CN(CC2CCC(C(=O)O)CC2)C(=S)Nc2cccc(C)c2)cc1 (configuration not stated) returned HMGR II inh -10, Ins promoter up 3.6* and Autophagy mod inactive.
CCOc1ccc(/C(O)=C2/C(=O)C(=O)N(CC3CCCO3)C2c2ccco2)cc1 (configuration not stated) was read as HMGR II inh 29*, INS promoter inh -7 and Autophagy mod inactive.
Screening Cc1ccnc(SCc2cc(=O)c(OC(=O)c3ccc(S(=O)(=O)N(C)C)cc3)co2)n1 returned HMGR II inh -7, INS promoter inh 52, Ins promoter up -0.28 and Autophagy mod inactive.
O=C(/C=C/c1ccc(Cl)cc1)N(Cc1cccs1)C1CCS(=O)(=O)C1 (configuration not stated) was read as Ins promoter up 0.62.
Screening Cc1ccc(N)c(C(O)(C(F)(F)F)C(F)(F)F)c1 returned HMGR II inh -4, Ins promoter up 0.61 and Autophagy mod active.
For N#Cc1c(Cl)nsc1NC(=O)c1ccccc1 the results were HMGR II inh -7, INS promoter inh 20, Ins promoter up -2.5 and Autophagy mod active.
`O=c1[nH]c2ccc(S(=O)(=O)NCc3ccccc3)cc2[nH]1` gave HMGR II inh 2, Ins promoter up -0.84 and Autophagy mod inactive.
Screening N#Cc1ccc(CSc2nnc(Cc3cccs3)n2Cc2ccco2)cc1 returned HMGR II inh -10, INS promoter inh -121 and Autophagy mod active.
Screening COCCCNCC#CCOc1ccc(OC)cc1 returned HMGR II inh -7, Ins promoter up 0.3 and Autophagy mod active.
